From PubChem BioAssay (NCATS) come the findings set out here.

Assay [1] has as its target Lysosomal acid glucosylceramidase (Homo sapiens) (UniProt P04062). As to the kind of experiment: Glucocerebrosidase-p2 (AID 348; in the data active = potency below about 10 µM; also: potency is read from the fitted curve at half-maximal effect). As to conditions: purified GBA, blue fluorogenic substrate, 40 min. In outline: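 Compounds titrated from 0.6 nM upwards against 0.2 nM enzyme in pH 5.9 citric acid/KH2PO4, taurocholate, tween-20; blue fluorogenic substrate 80 uM, 40 min room temperature, stopped and read Ex 365/Em 440 for AC50.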

The target in assay [2] is Glucocorticoid receptor (Homo sapiens) (UniProt P04150). Put plainly: GR-GFP Redistribution (AID 450;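 active = compounds whose dose series gives a full or clear partial fitted curve of increased nuclear translocation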; also: potency is read from the fitted curve at half-maximal effect). Particulars: U2OS GR-GFP nuclear translocation, laser cytometry, 2 h.
Assay [3] has the same target. As to the kind of experiment: GR-EFC Redistribution (AID 451; calls by dose curve; also: potency is read from the fitted curve at half-maximal effect). Particulars: CHO-K1 GR-EFC translocation, beta-gal luminescence, 2 h. The method, boiled down:
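CHO-K1 cells stably expressing nuclear-localized β-gal enzyme acceptor and GR fused C-terminally to the enzyme donor fragment; ligand-driven nuclear translocation restores β-gal by complementation. Compounds titrated up to 46 uM final, 2 h at 37 °C; luminescence read.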

Assay [4] deals with 3',5'-cyclic-AMP phosphodiesterase 4B (Homo sapiens) (UniProt Q07343). As to the kind of experiment: qHTS Assay for Inhibitors of PDE-IV (AID 607; active = well fitted activation curve with a large enough effect in the main read-out, with a control signal flat, not every such curve was filed as active; also: % of control where 0% means no effect). Particulars: HEK293 ACTOne CNG channel cells, membrane potential fluorescence; series mostly up to 22.9 µM. The method, boiled down: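 HEK293 ACTOne cells with CNG channel (1000/well), endogenous PDE4; membrane potential dye, compounds up to 22.9 uM final. Fluorescence Ex 535/Em 590; RO 20-1724 (100 uM final) as reference.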

Assay [5] has as its target Cytochrome P450 3A4 (Homo sapiens) (UniProt P08684). As to the kind of experiment: qHTS Assay for Activators of Cytochrome P450 3A4 (AID 885). Also: nearly all actives have a fitted effect of over 65% in size. Particulars: recombinant CYP3A4, Luciferin-PPXE luminescence, 60 min; series mostly up to 57.1 µM. The method, boiled down: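 Human CYP3A4 (20 nM) with Luciferin-PPXE at 25 uM (its KM) in 200 mM KPO4; 10 min compound preincubation, then NADPH regeneration and 60 min reaction at RT. Luciferin read by luminescence; normalized to 57 uM ketoconazole full inhibition.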
In general terms: Quantitative high-throughput screening tests each substance at several concentrations.

The target in assay [6] is Dual specificity protein kinase CLK4 (Homo sapiens) (UniProt Q9HAZ1). Put plainly: qHTS Assay for Inhibitors of CDC-like Kinase 4 (Kinase-Glo Assay) (AID 1770). Also: nearly all actives have a fitted effect of over 65% in size. Also: potency is read from the fitted curve at half-maximal effect. Particulars: recombinant Clk4, Kinase-Glo ATP depletion luminescence; series mostly up to 66.7 µM. The method, boiled down: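 Substrate mix (RS peptide 100 uM, ATP 1 uM) dispensed, compound pinned in, then Clk4 added to 25 nM final. Incubated 4.5 h at RT; Kinase-Glo reagent added, luminescence read after 5 min.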

Assay [7] shares this target. As to the kind of experiment: qHTS Assay for Inhibitors of CDC-like Kinase 4 (ADP-Glo Assay) (AID 1771). Also: nearly all actives have a fitted effect of over 70% in size. Also: potency is read from the fitted curve at half-maximal effect. As to conditions: recombinant CLK4, ADP-Glo luminescence; series mostly up to 80 µM. The method, boiled down:
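Kinase reaction: Clk4 at 25 nM, RS repeat peptide substrate at 100 uM, ATP at 1 uM, 1 hr, room temperature. Product ADP detected as luciferase signal via ADP-Glo.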

Assay [8] shares this target. As to the kind of experiment: qHTS Assay for Inhibitors of CDC-like Kinase 4 (ADP-FP Assay) (AID 1795). Also: nearly all actives have a fitted effect of over 60% in size. Also: potency is read from the fitted curve at half-maximal effect. As to conditions: Transcreener ADP fluorescence polarization; series mostly up to 50 µM. The method, boiled down: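 Clk4 6.25 nM; RS peptide 100 uM; ATP 1 uM; 25 mM Tris pH 7.5, 10 mM MgCl2; 1 h reaction. ADP detected via antibody/orange tracer FP displacement; TG003 positive control.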

In assay [9] the target is Ubiquitin carboxyl-terminal hydrolase 1 (Homo sapiens) (UniProt O94782). As to the kind of experiment: Inhibitors of USP1/UAF1: Pilot qHTS (AID 504865).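 Also: rhodamine fluorescence freed from ubiquitin-rhodamine substrate followed over time; top concentration of the series differs between compounds; % is scaled to controls: 0 for no effect and ±100 for the full control effect; nearly all actives have a fitted effect of over 35% in size.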 Particulars: purified USP1/UAF1, Ub-rhodamine cleavage fluorescence; series mostly up to 54.9 µM. The method, boiled down: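 In 50mM HEPES pH 7.8 containing 0.5mM EDTA, 1mM TCEP, 0.1 mg/ml BSA and 0.01% Tween-20, 1nM USP1/UAF1 is exposed to compound for 15 min, then Ub-Rho (150nM final) is added and fluorescence is read over time.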

The nature of assay [10]: Primary qHTS for small molecule stabilizers of the endoplasmic reticulum resident proteome: Secreted ER Calcium Modulated Protein (SERCaMP) assay (AID 1508630). Also: % is scaled to controls: 0 for no effect and ±100 for the full control effect. As to conditions: SH-SY5Y GLuc-SERCaMP (Gaussia luciferase released on ER calcium loss) secretion, thapsigargin, luminescence; series mostly up to 38.4 µM. The method, boiled down:
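GLuc-SERCaMP-expressing SH-SY5Y cells, pretreated 16 h with compound, are challenged with thapsigargin to empty ER calcium stores; after 4 h, coelenterazine is added directly to the medium and luminescence is imaged.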

For assay [11], the target named is Rap guanine nucleotide exchange factor 3 (Homo sapiens) (UniProt O95398). As to the kind of experiment: Confirmatory qHTS for agonist of cAMP-regulated guanine nucleotide exchange factor 3 (EPAC1) (AID 1645881).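 Also: EPAC1 catalysed release of BODIPY-GDP from Rap1B seen as fluorescence loss; 100% = effect of cAMP agonist control; nearly all actives have a fitted effect of over 75% in size.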 As to conditions: EPAC1 Rap1B BODIPY-GDP exchange fluorescence; series mostly up to 154 µM.
A short description of assay [12]: AP1 Signaling Pathway (AID 357; active = well fitted curve in either direction with a large enough effect, not every such curve was filed as active;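 also: ME-180 reporter cells stimulated with EGF at its EC50 level; % is scaled to controls: 0 for no effect and ±100 for the full control effect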). Particulars: ME-180 AP-1-bla reporter, EGF-induced, beta-lactamase ratio, 5 h; at 7.69 µM (top of the series) unless noted. In outline:
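In this screen, ME-180 cells in Opti-MEM with 0.5% dialyzed FBS received EC50 EGF and compound titrations for 5 h. AP-1 reporter beta-lactamase was detected via CCF4 ratio, giving AC50 for positive and negative modulators.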

The target of assay [13] is Cytochrome P450 1A2 (Homo sapiens) (UniProt P05177). Put plainly: p450-cyp1a2 (AID 410; calls by dose curve; also: potency is read from the fitted curve at half-maximal effect). Particulars: recombinant CYP1A2, luciferin-ME demethylation, luminescence; series mostly up to 57 µM. The method, boiled down:
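Inhibition was calculated relative to 57 uM furafylline (full inhibition). The reaction used human CYP1A2 at 20nM with Luciferin-ME at its Km, 100uM, driven by an NADPH-regenerating system for 60 min at room temperature.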

Assay [14] can be described thus: NFAT Signaling Pathway (AID 444; active = well fitted curve in either direction with a large enough effect, not every such curve was filed as active;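 also: carbachol stimulus at about its EC50 of 1 µM final; % is scaled to controls: 0 for no effect and ±100 for the full control effect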). As to conditions: Jurkat NFAT-bla M1, carbachol, beta-lactamase ratio, 5 h; at 7.69 µM (top of the series) unless noted. The method, boiled down:
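Jurkat cells carrying an NFAT-driven β-lactamase reporter and co-transfected muscarinic M1 receptor were treated with compound plus carbachol (1 uM final, an EC50 level) for 5 h at 37 °C. CCF4 loading followed for 1 h at RT; 460/530 nm ratio gave %activity.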

Assay [15] in a line: Stat Signaling Pathway (AID 446; active = well fitted curve in either direction with a large enough effect, not every such curve was filed as active;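 also: ME-180 cervical cancer cells given 40 pM IL-6 alongside compound; SIE-controlled beta-lactamase reporter measured as 460/530 nm FRET emission ratio; % is scaled to controls: 0 for no effect and ±100 for the full control effect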). As to conditions: ME-180 SIE beta-lactamase reporter, IL-6 stimulated, 5 h; at 7.69 µM (top of the series) unless noted. In outline: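 ME-180 cells carrying a SIE-driven beta-lactamase reporter are stimulated with 40 pM IL-6 for 5 h at 37C in the presence of compound. The 460/530 nm FRET substrate ratio is read after 2.5 h at RT. Data are normalised to 300 pM IL-6 and to 125 nM JAK inhibitor controls.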

For assay [16], the target named is Mitogen-activated protein kinase 10 (Mus musculus) (UniProt Q61831). As to the kind of experiment: JNK3 AlphaScreen Assay (AID 530; active = well fitted curve in either direction with a large enough effect, not every such curve was filed as active). As to conditions: JNK3 lysate, c-Jun phosphorylation; series mostly up to 57.1 µM. The method, boiled down:
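JNK3 came from HepG2 lysates pre-activated with IL-1beta and TNF-alpha and phosphorylated biotinylated GST-cJun (1-79) at 10 uM ATP, pH 7.6, room temperature. Compounds were titrated. AlphaScreen signal used anti-phospho-cJun (Ser73) antibody.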
On the technique in general: Bead proximity is the source of the signal in Alpha formats.

For assay [17], the target named is Cytochrome P450 3A4 (Homo sapiens) (UniProt P08684). As to the kind of experiment: qHTS Assay for Inhibitors and Substrates of Cytochrome P450 3A4 (AID 884). Also: potency is read from the fitted curve at half-maximal effect; nearly all actives have a fitted effect of over 50% in size. Particulars: recombinant CYP3A4, Luciferin-PPXE luminescence; series mostly up to 57.1 µM. In outline:
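20 nM human CYP3A4 with 25 uM Luciferin-PPXE (at KM) in 200 mM KPO4, preincubated 10 min with compound; NADPH regeneration started a 60 min RT reaction. Luciferin detected by luminescence, normalized to 57 uM ketoconazole as full inhibition.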

Assay [18] concerns the target Cytochrome P450 2C9 (Homo sapiens) (UniProt P11712). Put plainly: qHTS Assay for Inhibitors and Substrates of Cytochrome P450 2C9 (AID 883). Also: % is scaled to controls: 0 for no effect and ±100 for the full control effect; nearly all actives have a fitted effect of over 60% in size. Particulars: recombinant CYP2C9, luciferin-H luminescence, 60 min; series mostly up to 57.1 µM. In outline: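 CYP2C9 deoxyluciferin hydroxylation, 37C, 60 min with NADPH regeneration; 10nM enzyme, 100uM Luciferin-H (KM). Glo detection reagent stopped reaction; luminescence normalized to sulphaphenazole (57uM) full inhibition.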

Unmarked numbers belong to inactive results. Inconclusive results are not listed. Activity calls are given as the source filed them. Unless noted, calls follow the shape of the dose curve; as a rule, active = well fitted curve in the direction sought with a large enough effect; inconclusive = small, poorly fitted or top-dose-only effect, or another doubt; inactive = no such curve, though single readings can be large; an effect the other way counts as inactive or inconclusive.

Chain of Lysosomal acid glucosylceramidase (Homo sapiens) (P04062 whole entry, looked up): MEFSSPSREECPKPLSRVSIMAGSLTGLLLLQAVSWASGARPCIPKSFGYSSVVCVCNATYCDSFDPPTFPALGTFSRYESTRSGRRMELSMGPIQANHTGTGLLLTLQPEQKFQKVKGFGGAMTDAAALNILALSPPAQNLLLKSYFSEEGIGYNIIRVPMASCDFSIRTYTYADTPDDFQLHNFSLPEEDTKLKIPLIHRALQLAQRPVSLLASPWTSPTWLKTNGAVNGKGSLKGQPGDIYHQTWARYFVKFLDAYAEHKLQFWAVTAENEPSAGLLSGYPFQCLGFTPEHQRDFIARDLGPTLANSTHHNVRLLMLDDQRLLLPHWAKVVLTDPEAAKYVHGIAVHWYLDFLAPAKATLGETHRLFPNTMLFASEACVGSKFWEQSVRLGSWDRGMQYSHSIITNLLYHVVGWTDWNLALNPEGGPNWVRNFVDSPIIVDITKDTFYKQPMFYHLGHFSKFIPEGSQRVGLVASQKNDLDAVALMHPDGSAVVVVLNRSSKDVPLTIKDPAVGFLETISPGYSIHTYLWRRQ
Chain of Cytochrome P450 1A2 (Homo sapiens) (P05177 whole entry, looked up): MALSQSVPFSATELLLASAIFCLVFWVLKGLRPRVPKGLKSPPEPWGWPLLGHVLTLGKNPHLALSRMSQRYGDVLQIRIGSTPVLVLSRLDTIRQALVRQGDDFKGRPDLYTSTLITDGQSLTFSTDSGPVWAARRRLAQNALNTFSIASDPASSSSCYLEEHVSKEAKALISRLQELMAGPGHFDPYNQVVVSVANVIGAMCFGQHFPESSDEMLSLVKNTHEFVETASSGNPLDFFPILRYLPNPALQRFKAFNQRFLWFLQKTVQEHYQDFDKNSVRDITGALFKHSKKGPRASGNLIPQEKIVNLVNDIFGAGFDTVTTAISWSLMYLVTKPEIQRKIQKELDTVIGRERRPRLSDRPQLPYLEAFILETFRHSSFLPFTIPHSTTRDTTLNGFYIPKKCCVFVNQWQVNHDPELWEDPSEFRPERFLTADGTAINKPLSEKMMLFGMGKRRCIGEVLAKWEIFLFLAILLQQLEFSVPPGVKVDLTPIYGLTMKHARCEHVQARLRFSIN
Chain of Cytochrome P450 3A4 (Homo sapiens) (P08684 whole entry, looked up): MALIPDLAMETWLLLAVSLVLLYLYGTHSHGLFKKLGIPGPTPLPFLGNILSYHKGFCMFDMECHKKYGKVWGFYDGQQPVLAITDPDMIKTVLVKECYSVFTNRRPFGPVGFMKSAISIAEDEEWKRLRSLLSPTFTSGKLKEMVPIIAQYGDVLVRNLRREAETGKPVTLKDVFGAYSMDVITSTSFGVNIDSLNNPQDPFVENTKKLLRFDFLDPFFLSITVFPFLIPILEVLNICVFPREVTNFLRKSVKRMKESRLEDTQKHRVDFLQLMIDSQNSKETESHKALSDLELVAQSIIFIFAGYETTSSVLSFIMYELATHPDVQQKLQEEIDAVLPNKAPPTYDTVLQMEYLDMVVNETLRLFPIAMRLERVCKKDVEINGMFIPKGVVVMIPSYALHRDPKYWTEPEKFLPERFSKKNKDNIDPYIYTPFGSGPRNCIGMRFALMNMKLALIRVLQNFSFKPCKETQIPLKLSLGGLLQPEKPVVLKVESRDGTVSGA
Chain of Ubiquitin carboxyl-terminal hydrolase 1 (Homo sapiens) (O94782 whole entry, looked up): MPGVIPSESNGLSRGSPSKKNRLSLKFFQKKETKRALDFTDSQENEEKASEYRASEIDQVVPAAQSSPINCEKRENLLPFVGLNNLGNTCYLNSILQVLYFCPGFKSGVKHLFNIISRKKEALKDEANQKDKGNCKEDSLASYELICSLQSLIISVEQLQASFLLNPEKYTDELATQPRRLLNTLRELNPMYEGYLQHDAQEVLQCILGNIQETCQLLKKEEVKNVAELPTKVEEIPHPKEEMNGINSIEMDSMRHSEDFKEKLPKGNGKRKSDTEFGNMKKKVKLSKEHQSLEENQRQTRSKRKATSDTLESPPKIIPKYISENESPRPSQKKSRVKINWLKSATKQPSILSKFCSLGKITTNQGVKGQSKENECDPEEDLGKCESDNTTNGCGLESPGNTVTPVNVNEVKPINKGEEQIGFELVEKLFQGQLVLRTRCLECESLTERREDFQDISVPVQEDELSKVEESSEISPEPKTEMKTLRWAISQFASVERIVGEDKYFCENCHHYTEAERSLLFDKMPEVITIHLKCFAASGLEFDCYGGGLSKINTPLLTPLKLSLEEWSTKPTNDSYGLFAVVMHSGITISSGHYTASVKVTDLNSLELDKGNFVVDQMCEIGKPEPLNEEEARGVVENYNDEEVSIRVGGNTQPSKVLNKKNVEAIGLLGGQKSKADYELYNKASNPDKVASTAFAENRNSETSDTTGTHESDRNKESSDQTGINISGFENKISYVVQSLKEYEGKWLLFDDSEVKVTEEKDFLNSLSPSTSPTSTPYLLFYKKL
Chain of Dual specificity protein kinase CLK4 (Homo sapiens) (Q9HAZ1 whole entry, looked up): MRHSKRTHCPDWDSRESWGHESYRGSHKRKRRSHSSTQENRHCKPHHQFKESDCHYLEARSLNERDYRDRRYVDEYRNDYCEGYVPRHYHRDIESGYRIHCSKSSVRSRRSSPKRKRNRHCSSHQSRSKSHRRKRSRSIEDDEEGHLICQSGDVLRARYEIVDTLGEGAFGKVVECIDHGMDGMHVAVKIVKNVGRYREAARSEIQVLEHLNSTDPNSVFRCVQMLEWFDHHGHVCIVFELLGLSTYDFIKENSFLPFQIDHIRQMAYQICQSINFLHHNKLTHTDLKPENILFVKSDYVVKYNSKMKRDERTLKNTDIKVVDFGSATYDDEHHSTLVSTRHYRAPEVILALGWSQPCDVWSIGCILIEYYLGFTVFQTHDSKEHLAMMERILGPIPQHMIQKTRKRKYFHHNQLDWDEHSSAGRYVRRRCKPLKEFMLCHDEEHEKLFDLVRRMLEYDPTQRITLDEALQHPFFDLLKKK
Chain of 3',5'-cyclic-AMP phosphodiesterase 4B (Homo sapiens) (Q07343 whole entry, looked up): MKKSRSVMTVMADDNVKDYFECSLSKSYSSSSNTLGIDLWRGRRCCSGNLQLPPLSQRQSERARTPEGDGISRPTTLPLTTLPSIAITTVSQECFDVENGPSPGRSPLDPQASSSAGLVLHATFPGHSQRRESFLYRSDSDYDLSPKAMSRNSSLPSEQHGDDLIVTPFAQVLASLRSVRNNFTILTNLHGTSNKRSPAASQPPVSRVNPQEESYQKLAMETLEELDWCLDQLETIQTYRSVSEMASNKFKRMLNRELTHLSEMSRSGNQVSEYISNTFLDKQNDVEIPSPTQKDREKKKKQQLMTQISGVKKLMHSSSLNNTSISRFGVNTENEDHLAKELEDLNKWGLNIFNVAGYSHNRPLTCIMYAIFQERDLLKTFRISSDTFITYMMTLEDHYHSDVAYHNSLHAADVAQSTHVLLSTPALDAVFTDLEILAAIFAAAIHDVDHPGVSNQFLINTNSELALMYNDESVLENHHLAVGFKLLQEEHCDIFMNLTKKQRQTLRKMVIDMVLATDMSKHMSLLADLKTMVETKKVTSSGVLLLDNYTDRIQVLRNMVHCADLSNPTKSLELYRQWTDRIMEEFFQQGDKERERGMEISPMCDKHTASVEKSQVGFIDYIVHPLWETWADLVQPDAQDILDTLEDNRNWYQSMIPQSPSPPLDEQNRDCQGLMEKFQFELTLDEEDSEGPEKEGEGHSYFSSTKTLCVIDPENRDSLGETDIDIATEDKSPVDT
Chain of Glucocorticoid receptor (Homo sapiens) (P04150 whole entry, looked up): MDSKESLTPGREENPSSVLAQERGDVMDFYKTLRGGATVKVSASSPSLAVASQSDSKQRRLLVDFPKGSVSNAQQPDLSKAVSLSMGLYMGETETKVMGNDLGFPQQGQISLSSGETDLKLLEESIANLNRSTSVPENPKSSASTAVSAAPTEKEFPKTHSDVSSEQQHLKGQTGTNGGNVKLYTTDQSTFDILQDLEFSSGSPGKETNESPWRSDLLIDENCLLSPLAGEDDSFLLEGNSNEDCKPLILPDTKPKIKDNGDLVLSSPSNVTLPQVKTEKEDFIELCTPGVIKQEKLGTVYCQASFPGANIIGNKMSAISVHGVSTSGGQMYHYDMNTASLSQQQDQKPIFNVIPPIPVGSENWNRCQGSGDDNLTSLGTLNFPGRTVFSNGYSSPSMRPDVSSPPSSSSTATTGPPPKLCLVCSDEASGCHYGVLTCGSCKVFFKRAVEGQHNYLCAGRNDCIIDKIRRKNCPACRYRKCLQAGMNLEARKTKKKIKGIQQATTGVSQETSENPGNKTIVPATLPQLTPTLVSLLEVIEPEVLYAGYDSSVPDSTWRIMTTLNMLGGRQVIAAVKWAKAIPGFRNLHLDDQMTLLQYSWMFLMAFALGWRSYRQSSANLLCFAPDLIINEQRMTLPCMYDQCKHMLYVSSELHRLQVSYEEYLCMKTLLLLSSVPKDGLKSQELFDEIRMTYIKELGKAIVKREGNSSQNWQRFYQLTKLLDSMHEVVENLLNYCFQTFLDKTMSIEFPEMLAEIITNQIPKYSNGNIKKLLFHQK
Chain of Cytochrome P450 2C9 (Homo sapiens) (P11712 whole entry, looked up): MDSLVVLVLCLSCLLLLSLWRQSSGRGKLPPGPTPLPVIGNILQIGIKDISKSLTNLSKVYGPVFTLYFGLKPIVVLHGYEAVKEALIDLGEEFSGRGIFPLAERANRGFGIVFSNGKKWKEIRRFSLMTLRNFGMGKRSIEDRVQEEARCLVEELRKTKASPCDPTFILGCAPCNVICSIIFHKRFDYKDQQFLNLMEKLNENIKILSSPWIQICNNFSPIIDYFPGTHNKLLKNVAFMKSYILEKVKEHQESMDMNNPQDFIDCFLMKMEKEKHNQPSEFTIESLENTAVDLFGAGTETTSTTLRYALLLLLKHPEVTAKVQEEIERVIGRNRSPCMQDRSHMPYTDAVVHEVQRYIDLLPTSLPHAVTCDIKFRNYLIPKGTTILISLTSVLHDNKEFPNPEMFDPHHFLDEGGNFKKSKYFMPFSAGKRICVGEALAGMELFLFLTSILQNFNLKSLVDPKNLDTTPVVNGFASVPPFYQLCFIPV

As to `COc1cccc(Cn2c(=O)c(-c3ccc(Cl)cc3)nc3cnc(N4CCNCC4)nc32)c1`, the Potency in assay [1] is more than 11.4 µM; in [2] it was more than 9.22 µM; in assay [3], more than 46 µM. Besides, the Potency result in assay [4], in assay [5], in assay [6], in assay [7], in assay [8] and in assay [9] was “inactive” each time. For the same molecule, in assay [11], the Potency entry was “inactive”. Also, the outcome in assay [10] was inactive.

As to `Cc1cccc(CNc2ncncc2-c2ccc(C(=O)N(C)C)cc2)c1`, the Potency is more than 11.4 µM in assay [1]; 15.8 µM (active) in assay [13]; more than 46 µM in assay [2]; more than 46 µM in assay [3]; 0.631 µM (active) in assay [17]. The results for the activity change, negative = inhibition in [12] and in [14] were -19% and 11.4%, respectively. In addition, in [15], the activity, negative = inhibition was 1.97%. Besides, the Potency entry in assay [16], in [4], in [5], in assay [6], in [7] and in [8] was “inactive” each time. Besides, in assay [9], the Potency result is “inactive”. For the same molecule, the outcome in assay [10] was inactive.

As for `COc1cccc(Cn2c(=O)c(CCc3ccccc3)nc3cncnc32)c1`, the Potency in assay [1] was more than 11.4 µM; in assay [13], 12.6 µM (active); in assay [2], more than 9.22 µM; in [3], more than 46 µM; in assay [17], 2.51 µM (active). For the same molecule, the results for the activity change, negative = inhibition in assay [12] and in assay [14] were -12.1% and -7.87%, respectively. The activity, negative = inhibition in [15] is -9.09%. Moreover, the Potency result in [16], in assay [4], in [5], in assay [6], in assay [7] and in assay [8] was “inactive” in each case. In [9], the Potency result was “inactive”. Also, the outcome in assay [10] was inactive.

With `COc1ccc(-n2c(=O)c(-c3cc(F)cc(F)c3)nc3cncnc32)cc1`, the Potency in assay [1] was more than 11.4 µM; in assay [13], 12.6 µM (active); in [2] it was more than 9.22 µM; in assay [3] it was more than 46 µM. Further, the results for the activity change, negative = inhibition in assay [12] and in assay [14] were -5% and -16%, respectively. Moreover, the activity, negative = inhibition in assay [15] is 6.92%. For the same molecule, the Potency result in [16], in assay [4], in [5], in [6], in [7] and in assay [8] was “inactive” in each case. In addition, in [9], the Potency entry is “inactive”. For the same molecule, the result in assay [10] was inactive.

For the molecule `CS(=O)(=O)Nc1cccc(-c2cc(NCc3cccs3)ncn2)c1`, the Potency in assay [1] is more than 11.4 µM; in assay [13], 6.31 µM (active); in [2] it was more than 46 µM; in assay [3], more than 46 µM; in assay [6] it was 10 µM (active); in [7] it was 12.6 µM (active). For the same molecule, the Potency in assay [8] was 12.6 µM (active). Besides, the activity change, negative = inhibition in assay [12] was -14.7%; in assay [14], -3.98%; in [18] it was 35.3% [at 2.29 µM]. For the same molecule, the activity, negative = inhibition in assay [15] was -1.82%. In addition, the Potency result in assay [16], in [4], in assay [5] and in [9] was “inactive” in each case. Besides, the result in [10] was inactive.

Turning to `COc1ccc(-n2c(=O)c(C)nc3cnc(N4CCOCC4)nc32)cc1`, the Potency in assay [1] is more than 11.4 µM; in [13] it was 12.6 µM (active); in assay [2], more than 9.22 µM; in assay [3], more than 46 µM. Besides, the activity change, negative = inhibition in [12] was -10.2%; in [14], 3.24%. In addition, the activity, negative = inhibition in assay [15] is -6.68%. In addition, the Potency result in [16], in assay [4], in assay [5], in assay [6], in assay [7] and in assay [8] was “inactive” throughout. For the same molecule, in assay [9], the Potency entry was “inactive”. Moreover, the outcome in [10] was inactive.
